# Assay results published in PubChem BioAssay (EPA / NIEHS).
# Records with an inconclusive call do not appear. The source made the active and inactive calls. How the source made its calls, unless noted: active means hit-call score of the fitted dose curve at least 0.9, where 1 is the maximum; inconclusive means response in the unintended direction; inactive means score below 0.9.
# Experiments:
# [1] = target: human Peroxisome Proliferator-activated Receptor alpha (PPARa), PPARA (gene 5465) (UniProt Q07869); test: ATG_PPARa_TRANS: Attagene TRANS-FACTORIAL HepG2 Assay for human Peroxisome Proliferator-activated Receptor alpha (PPARa) (AID 2283001);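 on AC50: potency for gain of reporter signal over DMSO so agonist or activator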
# Sequence of human Peroxisome Proliferator-activated Receptor alpha (PPARa), PPARA (gene 5465) (Q07869 whole entry, looked up, the tested form may be a part): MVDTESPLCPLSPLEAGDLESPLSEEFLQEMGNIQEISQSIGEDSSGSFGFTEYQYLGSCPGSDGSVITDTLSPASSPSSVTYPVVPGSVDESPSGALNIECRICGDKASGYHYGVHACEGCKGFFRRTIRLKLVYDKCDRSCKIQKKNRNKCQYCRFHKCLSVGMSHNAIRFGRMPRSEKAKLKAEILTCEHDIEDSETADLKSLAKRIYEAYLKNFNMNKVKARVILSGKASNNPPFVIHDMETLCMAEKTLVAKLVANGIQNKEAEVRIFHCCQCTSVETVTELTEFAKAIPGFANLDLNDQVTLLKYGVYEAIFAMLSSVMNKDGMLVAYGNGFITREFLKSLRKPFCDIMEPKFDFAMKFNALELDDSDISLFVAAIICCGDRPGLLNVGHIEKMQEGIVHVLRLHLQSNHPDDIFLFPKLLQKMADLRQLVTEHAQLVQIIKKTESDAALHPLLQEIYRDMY
# Procedure, shortened: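 Measures transcriptional activity of an exogenous chimeric PPARa-Gal4 protein in transiently transfected HepG2 cells after 24 h dosing. Reporter mRNA quantified via RT-PCR and capillary electrophoresis; DMSO served as negative control.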
# [2] = read-out: Intercellular Adhesion Molecule 1 (ICAM1), ICAM1 (gene 3383); test: BSK_3C_ICAM1: BioMAP Diversity Plus: 3C Assay for Intercellular Adhesion Molecule 1 (ICAM1) Biomarker Activity (AID 2283003; active means hit-call score of the fitted dose curve at least 0.9, where 1 is the maximum; inactive means score below 0.9); conditions: primary human endothelial cells (HUVEC); actives raise or lower the signal
# Procedure, shortened: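 Primary human umbilical vein endothelial cells in the BioMAP 3C system were exposed to chemicals for 24 h, then ICAM-1 was quantified by ELISA. Activity was fitted bidirectionally against the DMSO negative control baseline.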
# [3] = BSK_3C_Proliferation: Cell Proliferation Assessment in the BioMAP Diversity Plus: 3C Assay (AID 2283006; active means hit-call score of the fitted dose curve at least 0.9, where 1 is the maximum; inactive means score below 0.9); conditions: primary human endothelial cells (HUVEC)
# Procedure, shortened: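 Human umbilical vein endothelial cells were grown sub-confluent and exposed to chemical for 48 h, then fixed with 10% TCA and stained with 0.1% sulforhodamine B; absorbance at 560 nm gave relative cell number, fitted bidirectionally against DMSO baseline.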
# [4] = target: Peroxisome proliferator-activated receptor gamma (Homo sapiens) (UniProt P37231); test: ATG_PPARg_TRANS: Attagene TRANS-FACTORIAL HepG2 Assay for human Peroxisome Proliferator-activated Receptor-gamma (PPARg) (AID 2283007)
# Sequence of Peroxisome proliferator-activated receptor gamma (Homo sapiens) (P37231 whole entry, looked up, the tested form may be a part): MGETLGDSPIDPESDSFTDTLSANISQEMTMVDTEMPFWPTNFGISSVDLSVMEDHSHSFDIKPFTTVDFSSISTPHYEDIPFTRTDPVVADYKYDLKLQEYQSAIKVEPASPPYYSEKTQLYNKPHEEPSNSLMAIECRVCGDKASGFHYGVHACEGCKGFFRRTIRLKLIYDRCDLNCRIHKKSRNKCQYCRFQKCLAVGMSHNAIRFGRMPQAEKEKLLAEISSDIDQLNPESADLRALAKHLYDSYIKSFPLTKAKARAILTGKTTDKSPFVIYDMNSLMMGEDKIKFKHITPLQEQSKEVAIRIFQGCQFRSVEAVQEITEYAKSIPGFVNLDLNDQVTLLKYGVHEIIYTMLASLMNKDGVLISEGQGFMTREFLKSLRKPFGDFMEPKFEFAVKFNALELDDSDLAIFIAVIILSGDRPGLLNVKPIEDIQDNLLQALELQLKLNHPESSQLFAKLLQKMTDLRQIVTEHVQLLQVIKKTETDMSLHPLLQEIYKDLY
# Procedure, shortened: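 HepG2 cells transiently transfected with multiplexed GAL4-UAS reporter units and exogenous chimeric NR-Gal4 proteins; reporter mRNA quantified after 24 h compound exposure by RT-PCR, fluorescent labelling, HpaI digestion and capillary electrophoresis; gain-of-signal fitted versus DMSO baseline.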
# [5] = target: Nuclear receptor subfamily 1 group I member 2 (Homo sapiens) (UniProt O75469); test: ATG_PXR_TRANS: Attagene TRANS-FACTORIAL HepG2 Assay for human Pregnane X Receptor (PXR) (AID 2283008)
# Sequence of Nuclear receptor subfamily 1 group I member 2 (Homo sapiens) (O75469 whole entry, looked up, the tested form may be a part): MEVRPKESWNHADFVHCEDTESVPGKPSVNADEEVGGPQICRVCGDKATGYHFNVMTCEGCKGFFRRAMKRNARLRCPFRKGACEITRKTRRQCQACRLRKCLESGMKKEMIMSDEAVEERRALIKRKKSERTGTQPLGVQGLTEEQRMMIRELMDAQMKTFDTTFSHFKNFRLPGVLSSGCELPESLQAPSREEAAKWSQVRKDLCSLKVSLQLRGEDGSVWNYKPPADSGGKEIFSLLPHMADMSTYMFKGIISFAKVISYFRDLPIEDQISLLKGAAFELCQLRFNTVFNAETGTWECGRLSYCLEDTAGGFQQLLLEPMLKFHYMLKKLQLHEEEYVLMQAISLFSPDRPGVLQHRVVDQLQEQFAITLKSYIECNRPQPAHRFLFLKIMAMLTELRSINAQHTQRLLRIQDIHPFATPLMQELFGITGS
# Procedure, shortened: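 HepG2 cells transiently transfected with multiple reporter units, here a PXR-GAL4 chimera driving a GAL4-UAS reporter; 24 h compound exposure. Reporter mRNA measured by RT-PCR, FAM labelling and capillary electrophoresis; gain of signal fitted against DMSO baseline.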
# [6] = target: human RAR-related Orphan Receptor gamma (RORg), RORC (gene 6097) (UniProt P51449); test: ATG_RORg_TRANS: Attagene TRANS-FACTORIAL HepG2 Assay for human RAR-related Orphan Receptor gamma (RORg) (AID 2283011)
# Sequence of human RAR-related Orphan Receptor gamma (RORg), RORC (gene 6097) (P51449 whole entry, looked up, the tested form may be a part): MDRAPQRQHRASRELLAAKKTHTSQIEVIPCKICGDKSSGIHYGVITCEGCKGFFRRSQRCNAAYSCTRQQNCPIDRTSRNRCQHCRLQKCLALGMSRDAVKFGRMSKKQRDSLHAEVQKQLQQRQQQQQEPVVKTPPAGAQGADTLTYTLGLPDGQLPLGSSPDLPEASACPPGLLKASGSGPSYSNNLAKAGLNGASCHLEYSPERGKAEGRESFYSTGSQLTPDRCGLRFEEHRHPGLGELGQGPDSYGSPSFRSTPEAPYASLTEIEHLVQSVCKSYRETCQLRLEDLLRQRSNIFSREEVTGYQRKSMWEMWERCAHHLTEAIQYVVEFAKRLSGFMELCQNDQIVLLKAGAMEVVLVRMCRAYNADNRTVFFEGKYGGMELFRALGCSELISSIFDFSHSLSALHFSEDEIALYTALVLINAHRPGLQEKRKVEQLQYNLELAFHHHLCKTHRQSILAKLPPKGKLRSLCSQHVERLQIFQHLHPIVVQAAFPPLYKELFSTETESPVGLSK
# Procedure, shortened: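 Readout: reporter transcript induction (RT-PCR, fluorescent primer extension, capillary electrophoresis) after 24 h compound exposure of transiently transfected HepG2 cells carrying a RORg-Gal4 chimera and GAL4-UAS reporters; DMSO served as baseline, with increasing signal fitted.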
# [7] = target: human Retinoid X Receptor beta (RXRb), RXRB (gene 6257) (UniProt P28702); test: ATG_RXRb_TRANS: Attagene TRANS-FACTORIAL HepG2 Assay for human Retinoid X Receptor beta (RXRb) (AID 2283013)
# Sequence of human Retinoid X Receptor beta (RXRb), RXRB (gene 6257) (P28702 whole entry, looked up, the tested form may be a part): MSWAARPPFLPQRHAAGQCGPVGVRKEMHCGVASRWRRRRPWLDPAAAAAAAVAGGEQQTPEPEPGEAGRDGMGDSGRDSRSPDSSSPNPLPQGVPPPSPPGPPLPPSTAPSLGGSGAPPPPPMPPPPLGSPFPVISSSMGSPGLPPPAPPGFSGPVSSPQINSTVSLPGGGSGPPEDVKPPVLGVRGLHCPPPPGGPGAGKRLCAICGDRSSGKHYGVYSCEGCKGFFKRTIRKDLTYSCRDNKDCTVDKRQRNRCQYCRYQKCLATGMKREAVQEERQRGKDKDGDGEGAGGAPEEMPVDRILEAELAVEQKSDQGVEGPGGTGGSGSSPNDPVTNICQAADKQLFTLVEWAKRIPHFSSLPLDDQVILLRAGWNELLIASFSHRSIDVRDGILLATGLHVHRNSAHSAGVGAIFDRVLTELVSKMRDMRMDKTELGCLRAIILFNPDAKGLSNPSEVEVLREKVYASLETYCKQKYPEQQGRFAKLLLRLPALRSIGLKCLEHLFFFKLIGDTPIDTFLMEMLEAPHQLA
# Procedure, shortened: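 HepG2 cells transiently transfected with multiplexed reporter units driven by GAL4-UAS and exogenous chimeric NR-Gal4 proteins; treated 24 h. Reporter mRNA measured by RT-PCR, 6-FAM labelling and capillary electrophoresis; gain-of-signal fitted versus DMSO baseline.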
# [8] = target: human Thyroid Receptor alpha (THRa1), THRA (gene 7067) (UniProt P10827); test: ATG_THRa1_TRANS: Attagene TRANS-FACTORIAL HepG2 Assay for human Thyroid Receptor alpha (THRa1) (AID 2283014)
# Sequence of human Thyroid Receptor alpha (THRa1), THRA (gene 7067) (P10827 whole entry, looked up, the tested form may be a part): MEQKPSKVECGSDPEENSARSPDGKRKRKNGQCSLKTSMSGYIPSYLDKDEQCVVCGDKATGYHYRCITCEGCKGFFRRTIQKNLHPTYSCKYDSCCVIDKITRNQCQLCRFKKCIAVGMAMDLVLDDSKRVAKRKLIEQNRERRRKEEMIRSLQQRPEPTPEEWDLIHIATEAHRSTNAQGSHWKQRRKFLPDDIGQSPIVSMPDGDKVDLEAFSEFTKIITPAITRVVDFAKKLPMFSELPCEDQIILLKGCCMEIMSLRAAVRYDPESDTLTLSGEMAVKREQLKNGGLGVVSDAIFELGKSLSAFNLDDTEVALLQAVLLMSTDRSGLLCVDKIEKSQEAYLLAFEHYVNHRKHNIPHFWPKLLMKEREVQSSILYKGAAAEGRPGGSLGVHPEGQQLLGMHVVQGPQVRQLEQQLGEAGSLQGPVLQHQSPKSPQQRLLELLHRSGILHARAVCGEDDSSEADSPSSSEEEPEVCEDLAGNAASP
# Procedure, shortened: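 HepG2 cells transiently transfected with multiplexed GAL4-UAS reporter units for exogenous chimeric THRa1-Gal4; reporter mRNA measured 24 h after dosing by RT-PCR, 6-FAM labelling, HpaI digestion and capillary electrophoresis. Gain-of-signal fitted versus DMSO baseline.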
# [9] = read-out: E-selectin (Homo sapiens) (UniProt P16581); test: BSK_3C_Eselectin: BioMAP Diversity Plus: 3C Assay for Eselectin Biomarker Activity (AID 2283015; active means hit-call score of the fitted dose curve at least 0.9, where 1 is the maximum; inactive means score below 0.9;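 further: cell surface E-selectin protein quantified by ELISA 24 h after dosing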); conditions: primary human endothelial cells (HUVEC); actives raise or lower the signal
# Procedure, shortened: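 Primary human umbilical vein endothelial cells (3C system) were dosed with chemical and cell-surface E-selectin measured by ELISA 24 h later. Bidirectional curve fitting used DMSO as negative control and baseline.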
# [10] = read-out: Interleukin-1 alpha (IL1a), IL1A (gene 3552); test: BSK_BE3C_IL1a: BioMAP Diversity Plus: BE3C Assay for Interleukin-1 alpha (IL1a) Biomarker Activity (AID 2283016; active means hit-call score of the fitted dose curve at least 0.9, where 1 is the maximum; inactive means score below 0.9); conditions: primary human bronchial epithelial cells; actives raise or lower the signal
# Procedure, shortened: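 Human primary bronchial epithelial cells (BE3C system) were dosed with compound and IL-1a measured by ELISA 24 h later. Activity was fitted bidirectionally against DMSO baseline; cytotoxicity was tracked in parallel cultures by SRB total-protein staining.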
# [11] = read-out: Monocyte Chemoattractant Protein-1 (MCP1), CCL2 (gene 6347); test: BSK_3C_MCP1: BioMAP Diversity Plus: 3C Assay for Monocyte Chemoattractant Protein-1 (MCP1) Biomarker Activity (AID 2283017; active means hit-call score of the fitted dose curve at least 0.9, where 1 is the maximum; inactive means score below 0.9); conditions: primary human endothelial cells (HUVEC); actives raise or lower the signal
# Procedure, shortened: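 Primary human umbilical vein endothelial cells (3C system) were exposed to test chemical for 24 h, after which MCP-1 was quantified by ELISA. Activity was fitted bidirectionally against DMSO as negative control and baseline.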
# [12] = read-out: Monocyte Chemoattractant Protein-1 (MCP1), CCL2 (gene 6347); test: BSK_4H_MCP1: BioMAP Diversity Plus: 4H Assay for Monocyte Chemoattractant Protein-1 (MCP1) Biomarker Activity (AID 2283018; active means hit-call score of the fitted dose curve at least 0.9, where 1 is the maximum; inactive means score below 0.9); conditions: primary human endothelial cells (HUVEC); actives raise or lower the signal
# Procedure, shortened: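 Human umbilical vein endothelial cells (4H system) dosed with chemical; MCP-1 measured by ELISA 24 h after dosing. Bidirectional curve fitting against DMSO negative control as baseline; parallel SRB total-protein staining tracks overt cytotoxicity.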
# [13] = read-out: Human Leukocyte Antigen - DR isotype (HLADR), HLA-DRA (gene 3122); test: BSK_3C_HLADR: BioMAP Diversity Plus: 3C Assay for Human Leukocyte Antigen - DR isotype (HLADR) Biomarker Activity (AID 2283019; active means hit-call score of the fitted dose curve at least 0.9, where 1 is the maximum; inactive means score below 0.9;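 on outcome: ELISA of cell-surface HLA-DR on HUVEC 24 h after dosing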); conditions: primary human endothelial cells (HUVEC); actives raise or lower the signal
# Procedure, shortened: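 Primary human umbilical vein endothelial cells (3C system) were dosed with compound and cell-surface HLA-DR was quantified by ELISA at 24 h. Activity was fitted bidirectionally against DMSO as negative control and baseline.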
# [14] = read-out: Interleukin-8 (IL8), CXCL8 (gene 3576); test: BSK_3C_IL8: BioMAP Diversity Plus: 3C Assay for Interleukin-8 (IL8) Biomarker Activity (AID 2283020; active means hit-call score of the fitted dose curve at least 0.9, where 1 is the maximum; inactive means score below 0.9); conditions: primary human endothelial cells (HUVEC); actives raise or lower the signal
# Procedure, shortened: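 Primary human umbilical vein endothelial cells (3C system) were exposed to test chemical for 24 h, then IL-8 was quantified by ELISA. Responses were fitted bidirectionally against DMSO vehicle as baseline.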
# [15] = read-out: Monokine induced gamma interferon (MIG), CXCL9 (gene 4283); test: BSK_3C_MIG: BioMAP Diversity Plus: 3C Assay for Monokine induced gamma interferon (MIG) Biomarker Activity (AID 2283021; active means hit-call score of the fitted dose curve at least 0.9, where 1 is the maximum; inactive means score below 0.9); conditions: primary human endothelial cells (HUVEC); actives raise or lower the signal
# Procedure, shortened: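 Primary human umbilical vein endothelial cells in the 3C system were exposed to chemical for 24 h, after which MIG was quantified by ELISA. Activity was fitted bidirectionally against DMSO as negative control and baseline.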
# [16] = target: human Peroxisome Proliferator-activated Receptor delta (PPARd), PPARD (gene 5467) (UniProt Q03181); test: ATG_PPARd_TRANS: Attagene TRANS-FACTORIAL HepG2 Assay for human Peroxisome Proliferator-activated Receptor delta (PPARd) (AID 2283002)
# Sequence of human Peroxisome Proliferator-activated Receptor delta (PPARd), PPARD (gene 5467) (Q03181 whole entry, looked up, the tested form may be a part): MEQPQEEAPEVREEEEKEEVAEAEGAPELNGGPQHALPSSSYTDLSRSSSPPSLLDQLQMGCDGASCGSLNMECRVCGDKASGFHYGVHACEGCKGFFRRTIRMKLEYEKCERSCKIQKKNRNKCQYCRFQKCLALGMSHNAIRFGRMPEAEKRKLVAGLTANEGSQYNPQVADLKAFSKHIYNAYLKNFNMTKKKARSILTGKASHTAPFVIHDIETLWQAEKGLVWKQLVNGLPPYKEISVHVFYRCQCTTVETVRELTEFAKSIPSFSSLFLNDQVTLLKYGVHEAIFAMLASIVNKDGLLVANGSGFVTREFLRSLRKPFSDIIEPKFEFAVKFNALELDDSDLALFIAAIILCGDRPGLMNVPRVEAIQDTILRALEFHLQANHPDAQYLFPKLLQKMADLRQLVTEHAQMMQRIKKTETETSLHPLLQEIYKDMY
# Procedure, shortened: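 HepG2 cells transiently transfected with GAL4-UAS multiplexed reporter units driven by exogenous chimeric NR-GAL4 proteins; 24 h compound exposure. Reporter mRNA measured by RT-PCR, 6-FAM primer extension, HpaI digestion and capillary electrophoresis; gain of signal fitted relative to DMSO.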
# [17] = target: human RAR-related Orphan Receptor beta (RORb), RORB (gene 6096) (UniProt Q92753); test: ATG_RORb_TRANS: Attagene TRANS-FACTORIAL HepG2 Assay for human RAR-related Orphan Receptor beta (RORb) (AID 2283010)
# Sequence of human RAR-related Orphan Receptor beta (RORb), RORB (gene 6096) (Q92753 whole entry, looked up, the tested form may be a part): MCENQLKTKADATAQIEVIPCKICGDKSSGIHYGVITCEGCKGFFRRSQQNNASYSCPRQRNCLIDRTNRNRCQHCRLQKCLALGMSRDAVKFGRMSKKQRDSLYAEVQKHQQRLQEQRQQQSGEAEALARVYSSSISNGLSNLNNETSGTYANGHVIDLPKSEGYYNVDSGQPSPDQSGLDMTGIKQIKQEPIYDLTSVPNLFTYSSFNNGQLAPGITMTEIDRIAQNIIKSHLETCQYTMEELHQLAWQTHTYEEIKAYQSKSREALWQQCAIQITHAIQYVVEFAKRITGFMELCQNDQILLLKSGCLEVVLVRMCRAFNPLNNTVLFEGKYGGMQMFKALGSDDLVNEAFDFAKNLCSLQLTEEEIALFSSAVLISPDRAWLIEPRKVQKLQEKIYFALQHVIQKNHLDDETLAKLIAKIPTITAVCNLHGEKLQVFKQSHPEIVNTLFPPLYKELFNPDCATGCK
# Procedure, shortened: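 HepG2 cells were transiently transfected with multiplexed GAL4-UAS reporter units expressing chimeric nuclear receptor–GAL4 proteins, then dosed for 24 h. Reporter mRNA was quantified by RT-PCR with fluorescent labelling and capillary electrophoresis; gain of signal was fitted relative to DMSO.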
# [18] = target: Retinoic acid receptor RXR-alpha (Homo sapiens) (UniProt P19793); test: ATG_RXRa_TRANS: Attagene TRANS-FACTORIAL HepG2 Assay for human Retinoid X Receptor alpha (RXRa) (AID 2283012)
# Sequence of Retinoic acid receptor RXR-alpha (Homo sapiens) (P19793 whole entry, looked up, the tested form may be a part): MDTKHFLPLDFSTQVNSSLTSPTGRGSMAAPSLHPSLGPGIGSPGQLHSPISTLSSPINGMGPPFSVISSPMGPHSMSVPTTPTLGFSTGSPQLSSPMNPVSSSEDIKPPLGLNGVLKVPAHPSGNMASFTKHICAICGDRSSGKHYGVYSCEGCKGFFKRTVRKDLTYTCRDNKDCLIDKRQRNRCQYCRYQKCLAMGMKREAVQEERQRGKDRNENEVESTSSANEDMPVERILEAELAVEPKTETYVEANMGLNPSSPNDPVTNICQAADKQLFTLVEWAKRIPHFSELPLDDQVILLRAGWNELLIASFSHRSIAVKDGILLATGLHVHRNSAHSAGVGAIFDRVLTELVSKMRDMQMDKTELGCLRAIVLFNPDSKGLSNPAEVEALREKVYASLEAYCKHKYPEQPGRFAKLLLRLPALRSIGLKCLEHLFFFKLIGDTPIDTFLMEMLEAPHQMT
# Procedure, shortened: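 HepG2 cells transiently transfected with multiplexed GAL4-UAS reporter units and chimeric NR-GAL4 fusions, dosed 24 h. Reporter mRNA measured by RT-PCR, FAM labelling, HpaI digestion and capillary electrophoresis; gain-of-signal fitted relative to DMSO baseline.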
# [19] = target: human Retinoic Acid Receptor beta (RARb), RARB (gene 5915) (UniProt P10826); test: ATG_RARb_TRANS: Attagene TRANS-FACTORIAL HepG2 Assay for human Retinoic Acid Receptor beta (AID 2283004)
# Procedure, shortened: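 HepG2 cells transiently transfected with multiplexed GAL4-UAS reporter units expressing chimeric NR–Gal4 fusions; 24 h compound exposure. Reporter mRNA quantified by RT-PCR, 6-FAM labelling, HpaI digestion and capillary electrophoresis; gain-of-signal fitted against DMSO baseline.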
# [20] = target: Retinoic acid receptor alpha (Homo sapiens) (UniProt P10276); test: ATG_RARa_TRANS: Attagene TRANS-FACTORIAL HepG2 Assay for human Retinoic Acid Receptor alpha (RARa) (AID 2283005)
# Procedure, shortened: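 HepG2 transiently transfected with multiplex GAL4-UAS reporter units including a human RARa–GAL4 chimera; 24 h compound exposure. Reporter mRNA quantified by RT-PCR, 6-FAM labeling and capillary electrophoresis; gain of signal versus DMSO.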
# Sequence of E-selectin (Homo sapiens) (P16581 whole entry, looked up): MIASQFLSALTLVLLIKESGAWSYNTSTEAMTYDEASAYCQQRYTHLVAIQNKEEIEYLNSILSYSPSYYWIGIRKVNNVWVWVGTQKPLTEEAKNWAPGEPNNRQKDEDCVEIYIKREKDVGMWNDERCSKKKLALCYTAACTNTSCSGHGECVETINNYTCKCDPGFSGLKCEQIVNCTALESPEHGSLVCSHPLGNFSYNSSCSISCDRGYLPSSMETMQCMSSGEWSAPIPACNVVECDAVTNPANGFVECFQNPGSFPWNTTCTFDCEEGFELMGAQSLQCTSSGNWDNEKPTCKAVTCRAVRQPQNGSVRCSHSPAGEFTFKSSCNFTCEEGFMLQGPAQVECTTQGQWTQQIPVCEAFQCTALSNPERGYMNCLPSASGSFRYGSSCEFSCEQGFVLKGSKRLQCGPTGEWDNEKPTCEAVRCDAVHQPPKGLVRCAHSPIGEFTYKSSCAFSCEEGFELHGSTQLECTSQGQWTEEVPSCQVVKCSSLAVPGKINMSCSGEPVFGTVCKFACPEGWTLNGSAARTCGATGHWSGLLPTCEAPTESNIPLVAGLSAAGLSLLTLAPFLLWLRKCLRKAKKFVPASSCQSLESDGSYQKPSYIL
compound,measurement,setting,value
CCc1c(C)cc(N)c(CC)c1N,outcome,[1],inactive
same,outcome,[2],inactive
same,outcome,[3],inactive
same,outcome,[4],inactive
same,AC50,[5],100 µM (active)
same,outcome,[6],inactive
same,outcome,[7],inactive
same,outcome,[8],inactive
same,outcome,[9],inactive
same,outcome,[10],inactive
same,outcome,[11],inactive
same,outcome,[12],inactive
same,outcome,[13],inactive
same,outcome,[14],inactive
same,outcome,[15],inactive
O=C1c2ccccc2C(=O)N1SC1CCCCC1,outcome,[1],inactive
same,outcome,[16],inactive
same,outcome,[5],inactive
same,AC50,[7],44.4 µM (active)
COCCOCCOCCOCCOCCO,outcome,[1],inactive
same,outcome,[16],inactive
same,outcome,[17],inactive
same,outcome,[6],inactive
O=S(=O)(O)c1ccc(O)c2ncccc12,outcome,[1],inactive
same,outcome,[16],inactive
same,outcome,[5],inactive
same,outcome,[17],inactive
same,outcome,[6],inactive
same,outcome,[18],inactive
same,outcome,[7],inactive
same,outcome,[8],inactive
CCO[Si](CCCS)(OCC)OCC,outcome,[1],inactive
same,outcome,[16],inactive
same,outcome,[5],inactive
same,outcome,[17],inactive
same,outcome,[6],inactive
same,outcome,[18],inactive
same,outcome,[8],inactive
CC(O)C(C)O (centres undefined),outcome,[1],inactive
same,outcome,[16],inactive
same,outcome,[5],inactive
same,outcome,[17],inactive
same,outcome,[6],inactive
same,outcome,[18],inactive
same,outcome,[8],inactive
CCCCCCCCCC=O,AC50,[1],29.6 µM (active)
same,outcome,[2],inactive
same,outcome,[3],inactive
same,AC50,[4],45.4 µM (active)
same,outcome,[18],inactive
same,AC50,[7],59 µM (active)
same,outcome,[10],inactive
same,outcome,[11],inactive
same,outcome,[12],inactive
same,AC50,[13],32.3 µM (active)
same,outcome,[14],inactive
same,outcome,[15],inactive
N#Cc1ccc(CC(=NNC(=O)Nc2ccc(OC(F)(F)F)cc2)c2cccc(C(F)(F)F)c2)cc1,outcome,[1],inactive
same,outcome,[2],inactive
same,outcome,[3],inactive
same,AC50,[4],26.9 µM (active)
same,outcome,[5],inactive
same,outcome,[18],inactive
same,outcome,[10],inactive
same,outcome,[11],inactive
same,outcome,[12],inactive
same,outcome,[13],inactive
same,outcome,[14],inactive
same,outcome,[15],inactive
CCCCCCCCCCCCOCCO,outcome,[1],inactive
same,outcome,[19],inactive
same,outcome,[20],inactive
same,AC50,[4],33.4 µM (active)
same,AC50,[7],33.4 µM (active)
CCC(C(=O)NC(N)=O)c1ccccc1 (centres undefined),outcome,[1],inactive
same,outcome,[16],inactive
same,outcome,[5],inactive
same,outcome,[8],inactive
CCCCCCCCCCCCCCCC(=O)O,AC50,[1],26.5 µM (active)
same,outcome,[19],inactive
same,outcome,[20],inactive
same,outcome,[4],inactive
same,outcome,[17],inactive
same,outcome,[7],inactive
Clc1ccc(Cl)c(Cl)c1Cl,outcome,[1],inactive
same,outcome,[16],inactive
same,outcome,[5],inactive
same,outcome,[6],inactive
same,outcome,[18],inactive
same,AC50,[7],63.4 µM (active)
same,outcome,[8],inactive
OC[C@H]1O[C@H](O[C@]2(CCl)O[C@H](CCl)[C@@H](O)[C@@H]2O)[C@H](O)[C@@H](O)[C@H]1Cl,outcome,[1],inactive
same,outcome,[2],inactive
same,outcome,[3],inactive
same,outcome,[5],inactive
same,outcome,[18],inactive
same,outcome,[8],inactive
same,outcome,[9],inactive
same,outcome,[10],inactive
same,outcome,[11],inactive
same,outcome,[12],inactive
same,outcome,[13],inactive
same,outcome,[14],inactive
same,outcome,[15],inactive
